Consider eight compounds from PubChem BioAssay (Tox21).

Each structure is given as a SMILES string. A number with no mark means an inactive call. Results filed as inconclusive are left out. Activity calls are given as the source filed them. Unless noted, the call rests on the fitted dose curve; in most records, active means well fitted curve in the direction sought with a large enough effect in the repeat runs; inconclusive means weak or mixed curves; inactive means no such curve, though single readings can be large; an effect the other way counts as inactive or inconclusive.

Assay [1] is described as follows: qHTS assay to identify small molecule antagonists of the sonic hedgehog signaling (Shh) pathway (AID 1259369; calls by dose curve; further: nearly all actives have a fitted effect of over 45% in size; further: potency means the concentration at half of the fitted maximal effect). The method, boiled down:
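NIH/3T3-derived 3T3Gli1-Luc cells with stably integrated Gli1-Luc reporter were preincubated 4hr at 37 C, then given compounds in DMSO plus Shh conditioned medium and incubated 24hr. Firefly luciferase luminescence read after 30min reagent at room temperature.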
In general terms: qHTS replaces the single test concentration by a dilution series.

The target of assay [2] is Estrogen receptor beta (Homo sapiens) (UniProt Q92731). Briefly: qHTS assay to identify small molecule agonists of the estrogen receptor beta (ER-beta) signaling pathway (AID 1259377; active means well fitted activation curve with a large enough effect in the signal ratio in the repeat runs, not every such curve was filed as active; the % refers to the signal ratio). In outline: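 qHTS in ER-beta-UAS-bla HEK293T cells: 6 hr settling, then 16 hr compound at 37C, then LiveBLAzer substrate 2 h at RT before fluorescence reading.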
Assay [3] can be described thus: qHTS assay to identify small molecule agonists of the androgen receptor (AR) signaling pathway in the presence of an antagonist - cell viability counter screen (AID 1259379). Further: nearly all actives have a fitted effect of over 25% in size. Further: potency means the concentration at half of the fitted maximal effect. In outline: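 MDA-kb2 human breast carcinoma cells (stable MMTV-luciferase, AR/GR responsive) were seeded 3,000 cells/well, pre-incubated 5 hr at 37C without CO2, then given 3.0uM nilutamide and compounds at 15 concentrations for 16 hr. Viability was read by CellTiter-Fluor fluorescence.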

Assay [4] in a line: qHTS assay to identify small molecule agonists of the estrogen receptor beta (ER-beta) signaling pathway - cell viability counter screen (AID 1259380). Further: nearly all actives have a fitted effect of over 30% in size. Further: potency means the concentration at half of the fitted maximal effect. The method, boiled down: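 ER-beta-UAS-bla HEK293T cells in medium with 2% charcoal-stripped FBS were preincubated 6 hr at 37C, dosed with compound in DMSO for 16 hr, then after the bla read, CellTiter-Glo was added for 30 min at room temperature; luminescence recorded.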

Assay [5] is described as follows: qHTS assay to identify small molecule antagonists of the estrogen receptor beta (ER-beta) signaling pathway - cell viability counter screen (AID 1259382). Further: nearly all actives have a fitted effect of over 55% in size. Further: potency means the concentration at half of the fitted maximal effect. The method, boiled down:
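ER-beta-UAS-bla HEK293T cells (2,000/well, 2% charcoal-stripped FBS) were pre-incubated 6 hr at 37C, then given compound plus 1nM final 17-beta-estradiol for 16 hr. Viability was read in the same wells by CellTiter-Glo luminescence after 30 min at room temperature.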

Assay [6] can be described thus: qHTS assay to identify small molecule agonists or antagonists of the thyroid stimulating hormone receptor (TSHR) signaling pathway - wild type cell line counter screen (AID 1259384; calls by dose curve). In outline: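 Wild-type Hek293 cells, 800/well, 18 h at 37C, then compound with Ro20-1724 for 30 min RT. cAMP by HTRF (cAMP-d2/anti-cAMP cryptate), 1 h RT, fluorescence read. 15 concentrations, triplicates.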

The target in assay [7] is Thyrotropin receptor (Homo sapiens) (UniProt P16473). In words: qHTS assay to identify small molecule antagonists of the thyroid stimulating hormone receptor (TSHR) signaling pathway (AID 1259385; calls by dose curve; further: nearly all actives have a fitted effect of over 20% in size). The method, boiled down: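 TSHR-HEK293 cells (800/well) plated 18 h, then compounds with Ro20-1724 and TSH at 1.5 ng/mL final, 30 min at room temperature. cAMP quantified by HTRF (cAMP-d2/anti-cAMP-cryptate, 1 h); 15 concentrations in triplicate.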

A short description of assay [8]: qHTS assay to identify small molecule agonists of the estrogen receptor alpha (ER-alpha) signaling pathway in the presence of an antagonist - cell viability counter screen (AID 1259386).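 Further: series mostly up to about 92 µM; cells exposed to compounds for 22 h at 37 °C before the viability read; nearly all actives have a fitted effect of over 30% in size.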 In outline:
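VM7Luc4E2 cells (endogenous full-length ER-alpha, 4×ERE-luciferase) were held 5 days in phenol red-free medium with 10% charcoal-stripped FBS, plated, then given 10.0nM ICI-182,780 and compounds at 15 concentrations for 22hr at 37C; viability read by CellTiter-Fluor fluorescence.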

Assay [9] in a line: qHTS assay to identify small molecule agonists of the progesterone receptor (PR) signaling pathway - cell viability counter screen (AID 1346799; calls by dose curve; further: nearly all actives have a fitted effect of over 45% in size). In outline: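 In parallel with the beta-lactamase readout, cytotoxicity toward PR-UAS-bla HEK293T cells was measured by CellTiter-Glo luminescence following 16 hr compound incubation in 2% charcoal-stripped FBS medium.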
A short description of assay [10]: qHTS assay to identify small molecule antagonists of the TGF-beta/Smad signaling pathway - cell viability counter screen (AID 1346824). Further: nearly all actives have a fitted effect of over 50% in size. The method, boiled down: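 SBE-bla HEK 293T cells, incubated overnight, then compound plus 0.25 ng/mL TGF-beta1 (stock added) for 5 hr at 37 C. Viability was read in the same wells by CellTiter-Glo luminescence after 30 min at room temperature.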

The nature of assay [11]: qHTS assay to identify small molecule agonists of the TGF-beta/Smad signaling pathway - cell viability counter screen (AID 1346829). Further: top concentration of the series differs between compounds; nearly all actives have a fitted effect of over 45% in size. The method, boiled down: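 Here the cytotoxicity of library compounds is measured in SBE-bla HEK 293T cells treated for 5 hr, using CellTiter-Glo added to wells already read for the beta-lactamase reporter.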
A short description of assay [12]: qHTS assay to identify small molecule agonists of the TGF-beta/Smad signaling pathway (AID 1346859; active means well fitted activation curve with a large enough effect in the signal ratio in the repeat runs, not every such curve was filed as active; the % refers to the signal ratio; further: series mostly up to about 77 µM). In outline:
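After overnight seeding, SBE-bla HEK 293T cells are dosed with compounds in DMSO and kept 5 hr at 37 C, 5% CO2. LiveBLAzer-type FRET substrate is then applied for 2 hr at room temperature.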

The target in assay [13] is Thyrotropin-releasing hormone receptor (Homo sapiens) (UniProt P34981). Briefly: qHTS assay to identify small molecule antagonists of the thyrotropin-releasing hormone receptor (TRHR) signaling pathway (AID 1346877; active means well fitted inhibition curve with a large enough effect in the repeat runs, not every such curve was filed as active; further: series mostly up to about 51 µM). The method, boiled down:
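TRHR-expressing HEK293 cells were seeded, cultured 18 h at 37 °C, then loaded with calcium dye for 2 h. Compounds were pre-incubated 5 min at room temperature before 1 nM TRH (final) was added, and kinetic fluorescence was recorded for 3 min.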

Assay [14] has the same target. In words: qHTS assay to identify small molecule agonists of the thyrotropin-releasing hormone receptor (TRHR) signaling pathway (AID 1346891; calls by dose curve; further: series mostly up to about 58 µM). The method, boiled down:
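Compounds were tested as agonists at 15 concentrations, in triplicate, on TRHR-Hek293 cells; calcium-sensitive dye fluorescence was recorded for 3 min following addition.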

For assay [15], the target named is Estrogen receptor beta (Homo sapiens) (UniProt Q92731). Briefly: qHTS assay to identify small molecule antagonists of the estrogen receptor beta (ER-beta) signaling pathway (AID 1259378; active means well fitted inhibition curve with a large enough effect in the signal ratio in the repeat runs, not every such curve was filed as active; the % refers to the signal ratio; further: potency means the concentration at half of the fitted maximal effect). In outline:
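ER-beta-UAS-bla HEK293T cells in 2% charcoal-stripped FBS medium treated with compound plus 1nM final 17-beta-estradiol for 16 hr at 37C. Beta-lactamase reporter read by FRET substrate fluorescence after 2 hours at room temperature.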

Assay [16] addresses Androgen receptor (Homo sapiens) (UniProt P10275). Briefly: qHTS assay to identify small molecule agonists of the androgen receptor (AR) signaling pathway in the presence of an antagonist (AID 1259381; calls by dose curve; further: nearly all actives have a fitted effect of over 15% in size). The method, boiled down: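 MDA-kb2 human breast carcinoma cells carrying an MMTV-luciferase reporter (AR- and GR-responsive) were treated with compounds at 15 concentrations plus 3.0uM final nilutamide for 16hr at 37C without CO2; luminescence was read after ONE-Glo addition.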

Assay [17] addresses Estrogen receptor (Homo sapiens) (UniProt P03372). Briefly: qHTS assay to identify small molecule agonists of the estrogen receptor alpha (ER-alpha) signaling pathway in the presence of an antagonist (AID 1259383; calls by dose curve; further: top concentration of the series differs between compounds; nearly all actives have a fitted effect of over 15% in size). In outline:
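VM7Luc4E2 cells (endogenous full-length ER-alpha, 4×ERE-luciferase) were precultured 5 days in phenol red-free medium with 10% charcoal-stripped FBS, given 10.0nM ICI-182,780 (final), then treated with compounds at 15 concentrations for 22hr at 37C; luminescence read with ONE-Glo.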

Assay [18] has as its target Progesterone receptor (Homo sapiens) (UniProt P06401). In words: qHTS assay to identify small molecule agonists of the progesterone receptor (PR) signaling pathway (AID 1346784; calls by dose curve; further: nearly all actives have a fitted effect of over 30% in size). The method, boiled down:
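Fluorescence from LiveBLAzer B/G FRET substrate cleavage (2 hr, RT) reported PR activation in PR-UAS-bla HEK 293T cells treated 16 hr at 37C/5% CO2 with compounds; medium contained 2% charcoal-stripped FBS.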

Assay [19] in a line: qHTS assay to identify small molecule antagonists of the progesterone receptor (PR) signaling pathway - cell viability counter screen (AID 1346798). Further: series mostly up to about 92 µM; nearly all actives have a fitted effect of over 50% in size. In outline:
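CellTiter-Glo luminescence; PR-UAS-bla HEK293T, 3,000 cells/well; compound + R5020, 16 hr, 37C/5% CO2; 30 min RT before read.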

The target of assay [20] is Progesterone receptor (Homo sapiens) (UniProt P06401). In words: qHTS assay to identify small molecule antagonists of the progesterone receptor (PR) signaling pathway (AID 1346795; active means well fitted inhibition curve with a large enough effect in the signal ratio in the repeat runs, not every such curve was filed as active; the % refers to the signal ratio). In outline:
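Fluorescence intensity measured 2 hr after adding beta-lactamase FRET substrate to PR-UAS-bla HEK293T cells that had been co-treated 16 hr with compound and 1 nM R5020 (final concentration) in 2% charcoal-stripped FBS.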

Chain of Estrogen receptor (Homo sapiens) (P03372 whole entry, looked up): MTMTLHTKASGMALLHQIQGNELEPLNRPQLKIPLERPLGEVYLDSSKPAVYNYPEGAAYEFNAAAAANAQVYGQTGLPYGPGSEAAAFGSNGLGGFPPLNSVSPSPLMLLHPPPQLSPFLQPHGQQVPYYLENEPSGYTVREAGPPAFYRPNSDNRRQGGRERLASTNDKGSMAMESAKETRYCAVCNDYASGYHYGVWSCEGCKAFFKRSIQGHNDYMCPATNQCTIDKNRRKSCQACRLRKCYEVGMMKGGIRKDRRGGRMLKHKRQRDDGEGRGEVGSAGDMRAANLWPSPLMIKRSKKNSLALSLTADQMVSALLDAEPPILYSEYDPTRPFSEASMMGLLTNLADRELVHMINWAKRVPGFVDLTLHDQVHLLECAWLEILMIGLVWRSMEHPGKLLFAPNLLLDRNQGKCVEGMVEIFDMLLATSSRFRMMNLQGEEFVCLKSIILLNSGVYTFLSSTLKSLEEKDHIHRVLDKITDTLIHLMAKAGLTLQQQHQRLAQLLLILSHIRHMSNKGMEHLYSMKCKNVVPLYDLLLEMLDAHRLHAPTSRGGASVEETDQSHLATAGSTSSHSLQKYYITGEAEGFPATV
Chain of Progesterone receptor (Homo sapiens) (P06401 whole entry, looked up): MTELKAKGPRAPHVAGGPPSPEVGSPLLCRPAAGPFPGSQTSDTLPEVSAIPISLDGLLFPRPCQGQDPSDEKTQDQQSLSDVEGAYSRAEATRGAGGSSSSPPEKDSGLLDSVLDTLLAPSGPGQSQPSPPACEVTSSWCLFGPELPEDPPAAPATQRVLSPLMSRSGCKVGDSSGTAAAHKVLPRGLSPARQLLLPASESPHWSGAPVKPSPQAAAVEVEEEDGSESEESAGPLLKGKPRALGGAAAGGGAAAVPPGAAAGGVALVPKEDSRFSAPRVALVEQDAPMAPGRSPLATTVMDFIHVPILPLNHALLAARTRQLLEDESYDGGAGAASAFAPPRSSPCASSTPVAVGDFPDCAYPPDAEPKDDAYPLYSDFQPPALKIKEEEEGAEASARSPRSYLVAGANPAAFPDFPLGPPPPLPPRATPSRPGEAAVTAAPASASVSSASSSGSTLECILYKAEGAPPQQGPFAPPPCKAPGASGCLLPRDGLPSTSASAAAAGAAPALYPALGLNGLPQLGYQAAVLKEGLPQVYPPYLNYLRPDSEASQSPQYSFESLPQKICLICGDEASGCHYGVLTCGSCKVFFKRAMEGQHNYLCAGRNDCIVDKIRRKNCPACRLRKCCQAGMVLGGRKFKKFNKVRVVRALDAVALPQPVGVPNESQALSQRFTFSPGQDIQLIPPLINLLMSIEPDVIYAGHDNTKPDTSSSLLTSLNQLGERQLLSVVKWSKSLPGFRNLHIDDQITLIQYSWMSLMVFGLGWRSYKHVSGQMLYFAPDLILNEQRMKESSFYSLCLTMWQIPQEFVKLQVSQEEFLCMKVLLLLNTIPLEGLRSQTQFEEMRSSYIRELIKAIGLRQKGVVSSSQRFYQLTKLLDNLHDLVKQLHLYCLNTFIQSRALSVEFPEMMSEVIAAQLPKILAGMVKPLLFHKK
Chain of Thyrotropin-releasing hormone receptor (Homo sapiens) (P34981 whole entry, looked up): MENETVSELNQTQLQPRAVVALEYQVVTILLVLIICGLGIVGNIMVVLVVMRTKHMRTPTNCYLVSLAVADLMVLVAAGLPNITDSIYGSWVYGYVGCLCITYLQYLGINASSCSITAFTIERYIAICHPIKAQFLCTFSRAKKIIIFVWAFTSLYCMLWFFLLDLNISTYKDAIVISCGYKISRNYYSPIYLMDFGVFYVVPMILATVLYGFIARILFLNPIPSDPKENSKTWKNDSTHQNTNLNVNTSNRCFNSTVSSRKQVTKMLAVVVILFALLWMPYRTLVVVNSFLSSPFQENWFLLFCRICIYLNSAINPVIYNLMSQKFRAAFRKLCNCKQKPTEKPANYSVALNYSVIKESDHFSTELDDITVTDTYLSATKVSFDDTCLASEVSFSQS
Chain of Thyrotropin receptor (Homo sapiens) (P16473 whole entry, looked up): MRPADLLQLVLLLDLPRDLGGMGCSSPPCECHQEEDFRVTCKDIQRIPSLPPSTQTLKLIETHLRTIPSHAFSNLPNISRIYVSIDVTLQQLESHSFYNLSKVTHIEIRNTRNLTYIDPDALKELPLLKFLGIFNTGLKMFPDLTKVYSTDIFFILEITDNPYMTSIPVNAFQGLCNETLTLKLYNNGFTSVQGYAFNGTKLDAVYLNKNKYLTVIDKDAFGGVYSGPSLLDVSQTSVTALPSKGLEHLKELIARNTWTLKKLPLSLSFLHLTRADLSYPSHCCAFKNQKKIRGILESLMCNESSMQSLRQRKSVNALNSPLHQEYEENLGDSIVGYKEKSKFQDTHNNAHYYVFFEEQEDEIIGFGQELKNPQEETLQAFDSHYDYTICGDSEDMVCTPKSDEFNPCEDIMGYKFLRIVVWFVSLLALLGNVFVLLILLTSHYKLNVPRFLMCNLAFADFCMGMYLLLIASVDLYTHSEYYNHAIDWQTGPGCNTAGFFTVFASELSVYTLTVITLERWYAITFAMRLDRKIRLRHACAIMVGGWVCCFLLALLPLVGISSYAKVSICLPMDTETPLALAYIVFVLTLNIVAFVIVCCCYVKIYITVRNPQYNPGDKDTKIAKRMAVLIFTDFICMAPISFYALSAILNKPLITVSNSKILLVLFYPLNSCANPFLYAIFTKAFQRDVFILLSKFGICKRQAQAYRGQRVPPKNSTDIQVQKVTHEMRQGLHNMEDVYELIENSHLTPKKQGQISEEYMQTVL
Chain of Estrogen receptor beta (Homo sapiens) (Q92731 whole entry, looked up): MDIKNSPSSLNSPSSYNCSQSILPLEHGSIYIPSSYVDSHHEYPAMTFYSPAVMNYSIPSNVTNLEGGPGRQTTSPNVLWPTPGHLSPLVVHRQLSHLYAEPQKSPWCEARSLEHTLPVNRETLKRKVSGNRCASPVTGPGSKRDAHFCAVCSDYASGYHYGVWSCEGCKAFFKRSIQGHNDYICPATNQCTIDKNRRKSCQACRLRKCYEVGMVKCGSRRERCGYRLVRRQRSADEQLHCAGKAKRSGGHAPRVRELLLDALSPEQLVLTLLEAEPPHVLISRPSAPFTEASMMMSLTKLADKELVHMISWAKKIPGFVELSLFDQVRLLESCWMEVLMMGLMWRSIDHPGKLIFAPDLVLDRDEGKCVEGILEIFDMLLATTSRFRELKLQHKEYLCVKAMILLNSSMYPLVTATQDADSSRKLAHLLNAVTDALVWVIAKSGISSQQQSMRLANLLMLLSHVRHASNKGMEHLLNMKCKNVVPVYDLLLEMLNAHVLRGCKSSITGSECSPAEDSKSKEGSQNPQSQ
Chain of Androgen receptor (Homo sapiens) (P10275 whole entry, looked up): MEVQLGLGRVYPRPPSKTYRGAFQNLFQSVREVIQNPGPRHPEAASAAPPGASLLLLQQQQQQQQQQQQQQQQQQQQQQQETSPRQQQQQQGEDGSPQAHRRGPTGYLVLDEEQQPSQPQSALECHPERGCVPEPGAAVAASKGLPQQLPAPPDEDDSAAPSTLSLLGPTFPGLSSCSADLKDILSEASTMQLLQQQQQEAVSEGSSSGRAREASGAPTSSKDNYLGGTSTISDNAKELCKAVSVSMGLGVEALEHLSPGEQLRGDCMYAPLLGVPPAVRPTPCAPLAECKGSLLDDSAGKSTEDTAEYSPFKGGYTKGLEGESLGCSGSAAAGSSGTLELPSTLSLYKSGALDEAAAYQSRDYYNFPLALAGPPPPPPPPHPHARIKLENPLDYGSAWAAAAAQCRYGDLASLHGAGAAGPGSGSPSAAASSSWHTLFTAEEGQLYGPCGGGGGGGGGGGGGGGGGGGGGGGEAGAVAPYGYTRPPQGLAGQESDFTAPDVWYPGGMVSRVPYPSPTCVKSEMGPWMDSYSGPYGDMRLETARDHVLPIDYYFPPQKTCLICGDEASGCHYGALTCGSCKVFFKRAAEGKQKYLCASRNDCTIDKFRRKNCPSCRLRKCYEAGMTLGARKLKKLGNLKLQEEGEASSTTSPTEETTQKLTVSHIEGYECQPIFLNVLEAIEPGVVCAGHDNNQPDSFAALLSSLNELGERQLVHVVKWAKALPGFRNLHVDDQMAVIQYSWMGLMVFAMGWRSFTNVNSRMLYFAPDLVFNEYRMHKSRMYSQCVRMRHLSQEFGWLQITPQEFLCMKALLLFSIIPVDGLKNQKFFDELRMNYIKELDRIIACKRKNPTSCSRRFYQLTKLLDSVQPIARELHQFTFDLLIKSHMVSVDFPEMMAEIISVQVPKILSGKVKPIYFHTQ

Turning to `CC(=O)NO`, the Potency entry in assay [1], in [2], in assay [3], in assay [4], in [5] and in assay [6] was “inactive” throughout. Besides, the Potency entry in [7], in assay [8], in assay [9], in assay [10], in assay [12] and in assay [14] was “inactive” throughout. Also, the call in assay [11] and in assay [13] was inactive.

For `Nc1cccc([N+](=O)[O-])c1`, the Potency entry in assay [1], in assay [15], in assay [3], in [4], in assay [16] and in assay [17] was “inactive” each time. For the same compound, the Potency result in [8], in [18], in assay [19], in assay [9], in [10] and in [12] was “inactive” in each case. In addition, the compound was called inactive in assay [11] and in assay [13].

`Cc1c(N)cccc1[N+](=O)[O-]`: the Potency result in assay [1], in assay [15], in [3], in assay [4], in assay [5] and in assay [17] was “inactive” in each case. Besides, the Potency entry in [6], in assay [7], in [8], in [18], in assay [19] and in assay [10] was “inactive” in each case. For the same compound, in assay [12], the Potency result is “inactive”. The compound was called inactive in [11].

On to `O=C1C(O)=C(O)C(=O)C(O)=C1O`, for which the Potency result in assay [1], in [15], in assay [3], in assay [4], in assay [17] and in [6] was “inactive” in each case. Further, the Potency entry in assay [7], in assay [8], in [18], in [20], in [10] and in assay [12] was “inactive” in each case. Moreover, the compound was classed as inactive in assay [11].

`O=[N+]([O-])c1cccc(S(=O)(=O)O)c1`: the Potency result in assay [1], in assay [5], in assay [8], in [20], in assay [10] and in assay [12] was “inactive” in each case. The Potency in [15] was 2.2 µM (active); in assay [3] it was 62.1 µM (active); in assay [4], 24.7 µM (active). In assay [11], the compound was called inactive.

Regarding `CCCNCC(O)COc1ccccc1C(=O)CCc1ccccc1` (centres undefined), the Potency in [1] was 4.73 µM (active); in [4], 26.6 µM (active); in assay [5], 23.7 µM (active). Further, the Potency entry in [2], in assay [6], in assay [8], in assay [18], in [19] and in assay [10] was “inactive” each time. Further, the Potency entry in assay [12] and in [14] was “inactive” each time. The outcome in assay [11] was inactive.

As to `c1ccc(C(O[C@H]2CCCN(CCc3ccc4c(c3)OCO4)C2)c2ccccc2)cc1`, the Potency entry in assay [1], in assay [2], in assay [3], in assay [17], in assay [6] and in assay [7] was “inactive” in each case. The Potency entry in assay [8], in assay [18], in assay [19], in assay [10], in assay [12] and in assay [14] was “inactive” throughout. The compound was called inactive in [11].

Turning to `COS(=O)(=O)C(F)(F)F`, the Potency in assay [1] was 14.3 µM (active). Besides, the Potency result in assay [15], in assay [3], in assay [4], in [5], in [17] and in [6] was “inactive” each time. Further, the Potency entry in assay [7], in assay [8], in assay [18], in assay [10] and in assay [12] was “inactive” in each case. The result in [11] and in assay [13] was inactive.
